High-throughput results deposited in PubChem by National Center for Advancing Translational Sciences (NCATS).
DT40 TDP1 no CPT: qHTS for Inhibitors of human tyrosyl-DNA phosphodiesterase 1 (TDP1): qHTS in cells in absence of CPT; DT40 Tdp1-/- hTDP1 cells, no CPT, ATP luminescence, 48 h; Potency, µM (doses to about 46.2 µM), inactives show top-dose activity change, negative = growth inhibition, hits mostly inhibitors; 420,000 compounds, 15% hits; AID 686978, 2013; also: potency is read from the fitted curve at half-maximal effect; nearly all actives have a fitted effect of over 55% in size
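Growth of hTDP1-complemented DT40 Tdp1-knockout cells is measured by ATP luminescence after at least 48 hr compound exposure at 37 °C, with DMSO substituting for the 20 nM CPT used in the parallel screen.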
DT40 TDP1 CPT: qHTS for Inhibitors of human tyrosyl-DNA phosphodiesterase 1 (TDP1): qHTS in cells in presence of CPT. chicken DT40 Tdp1-/-;hTDP1 cells + 20 nM CPT, ATP luminescence, 48 h. Potency, µM (highest dose often 46.2 µM), inactives show at the highest dose activity change, negative = growth inhibition, actives largely listed as inhibitors. 420,000 compounds, 12% hits. AID 686979, 2013; also: potency is read from the fitted curve at half-maximal effect; nearly all actives have a fitted effect of over 55% in size
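Cell growth measured by CellTiter-Glo luminescence after a minimum 48 h, 37 C compound exposure with 20 nM CPT in Tdp1-knockout DT40 cells stably expressing hTDP1, seeded 400/well; qHTS titration format.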
IL1B secr inh: qHTS for Inhibitors of Inflammasome Signaling: IL-1-beta AlphaLISA Primary Screen | AID 743279, 2014 | THP-1 LPS/ATP IL-1B secretion, AlphaLISA, 16 h; active compounds read low | activity change, % at 57.5 µM | 360,000 compounds, 4.7% hits; in the data active = activity change below about -50%; inconclusive = mostly about -30% to -49%
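Secreted IL-1B measured by AlphaLISA bead assay after 16 h compound exposure of THP-1 cells; compounds (final up to 57.5 uM) added 1 h before LPS (250 ng/mL) and ATP (1.25 mM) stimulation; lower signal means less secretion.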
HT1080NT lethal: qHTS for induction of synthetic lethality in tumor cells producing 2HG: qHTS for the HT-1080-NT fibrosarcoma cell line; HT-1080-NT fibrosarcoma viability, CellTiter-Glo ATP luminescence, 48 h; Potency, µM (highest dose often 46.1 µM), for the others: at the highest dose activity, negative = less viability, usual class: cytotoxic; 360,000 compounds, 1.6% hits;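 also: NT is the 2HG producing partner of a matched IDH1 knockdown line; potency is read from the fitted curve at half-maximal effect; 0% = DMSO-treated cells and -100% = media-only wells without cells; nearly all actives have a fitted effect of over 55% in size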
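Fibrosarcoma NT cells, 750 per well in 5% FBS RPMI, were exposed to compound for 48 hours. Viability: CellTiter-Glo luminescence.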
HT1080 IDH1KD tx: qHTS for induction of synthetic lethality in tumor cells producing 2HG: qHTS for the HT-1080-IDH1KD cell line. 360,000 compounds, 2% hits. Potency, µM (top dose mostly 46.1 µM), for inactives: at the top dose activity, negative = toxicity, most hits filed as cytotoxic. HT-1080 IDH1 knockdown viability, ATP luminescence, 48 h;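 also: potency is read from the fitted curve at half-maximal effect; 0% = DMSO wells and -100% = cell-free medium wells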
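HT-1080-IDH1KD cells (IDH1 knocked down), 750/well in RPMI with 5% FBS, treated with compound 48 h at 37 degrees C. Viability by CellTiter-Glo luminescence, normalised to DMSO and no-cell wells; concentration-response curves classed.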
Active calls of the source: *; ? = inconclusive; nt = no result shown; [ ] = another dose, or the depositor's remark. Shown are actives, neighbours in structure and some others; about 19% of the full set was active somewhere. Unless noted, calls follow the shape of the dose curve; as a rule, active = well fitted curve in the direction sought with a large enough effect; inconclusive = small, poorly fitted or top-dose-only effect, or another doubt; inactive = no such curve, though single readings can be large; an effect the other way counts as inactive or inconclusive. Unless noted, % is scaled to controls: 0 for no effect and ±100 for the full control effect.

SMILES	DT40 TDP1 no CPT	DT40 TDP1 CPT	IL1B secr inh	HT1080NT lethal	HT1080 IDH1KD tx
COc1cccc(-c2cc(=O)c3cc(NC(=O)c4ccc(N(C)C)cc4)ccc3[nH]2)c1	1.03µM*	0.92µM*	143.9	1.3µM*	0.731µM*
Clc1ccc(-c2nc3ccc(Cl)cn3c2Cc2cccc(Cl)c2)cc1	?	?	23.1	?	?
CC(=O)c1ccc(-c2cnc3c(NC=O)cc(-c4cnn(C)c4)cn23)cc1	23.1µM*	18.4µM*	?	?	?
CCOC(=O)COc1c(Cl)cc(C2NC(=S)NC(c3ccccc3)=C2C(C)=O)cc1OC (centres undefined)	-27.5%	-14.7%	-95.3*	-6.2%	-7.4%
CN1/C(=C\P(=O)(N(C)C)N(C)C)C(C)(C)c2ccccc21	3.66µM*	5.8µM*	-11.1	?	?
CC(C)Oc1ccc(-c2nc3c(C#N)c[nH]n3c2NC2CCCCC2)cc1	23.1µM*	?	nt	nt	nt
C[C@@H](c1ccccc1)N1C[C@@H](COCc2ccccc2)Oc2cc(N3CC[C@H](O)C3)ccc2S1(=O)=O	18.4µM*	?	17.4	?	?
O=C(C[N+]1(CC#Cc2ccccc2)CCCCC1)c1ccc(Cl)cc1	3.66µM*	11.6µM*	-56.8*	-6.5%	-5.7%
Clc1ccc(CO/N=C/c2cccs2)cc1	-13.7%	9.4%	nt	1.9%	2.9%
Cc1ccc(C)c2c(SC(C)C(=O)NCc3ccco3)nc(-c3ccccc3)nc12 (centres undefined)	?	-21.2%	-0.5	0.3%	-1.0%
Cc1nc2sc(C)c(C)n2c(=O)c1S(=O)(=O)N1CCN(c2ccccc2F)CC1	?	-27.7%	nt	nt	nt
CCOc1ccc(CCNC(=O)c2cc(C)nn2-c2ccccc2)cc1	?	?	2.8	-5.3%	-5.7%
O=C(Cc1ccccc1)Nc1ccc(SC(F)F)cc1	?	3.5%	-29.3	-7.4%	-17.0%
Cc1ccc(CNc2nc(NCC3CC3)nc3ccsc23)c(C)c1	10.3µM*	9.2µM*	-18.9	14.6µM*	16.4µM*
CN(C(=O)CSc1nc(N)c2c3c(sc2n1)CSC(C)(C)C3)c1ccccc1	16.4µM*	16.4µM*	-55.0*	-26.3%	-26.9%
C[C@H](NC(=O)c1nc[nH]c1C(=O)N(C)Cc1ccccc1)C(=O)OC(C)(C)C	?	-10.7%	-4.9	12.3%	9.8%
c1ccc(-c2onc(-c3ccco3)c2-c2ccc3[nH]ccc3c2)cc1	?	7.94µM*	-11.4	-17.1%	-14.5%
COC(=O)c1c(C)n(-c2ccc(OC)cc2)c2ccc(O)cc12	13µM*	11.6µM*	-9.8	?	?
CCN(CC)Cc1ccccc1Sc1ccccc1	-28.5%	-8.5%	-18.2	2.2%	-2.3%
CCn1c2ccccc2c2cc(NC(=O)c3ccco3)ccc21	?	?	-52.3*	?	?
CC(C)(CCC(=S)N1CCOCC1)c1ccccc1	-28.8%	-20.9%	15.5	-9.7%	-10.0%
Clc1ccc(CN(CC2CCCO2)C(c2cccs2)c2nnnn2C2CCCC2)cc1 (centres undefined)	6.51µM*	7.31µM*	-21.7	-17.2%	-12.7%
CCCCn1c(=O)c2oc3ccccc3c2n(CC(=O)Nc2ccc(CC)cc2)c1=O	?	13µM*	nt	nt	nt
NC(Cc1ccccc1)c1csc(Nc2ccc(C(=O)NCCO)cc2)n1 (centres undefined)	?	?	-18.6	24.0%	21.3%
O=C(O)C(O)C(O)(Cc1ccc(O)cc1)C(=O)O (centres undefined)	-14.4%[9.04 µM]	16.1%[9.04 µM]	nt	nt	nt
SMILES	DT40 TDP1 no CPT	DT40 TDP1 CPT	IL1B secr inh	HT1080NT lethal	HT1080 IDH1KD tx
Cc1ccc(S(=O)(=O)N2CCN(C(=O)COC(=O)CCOc3ccc(C(C)(C)C)cc3)CC2)cc1	10.3µM*	11.6µM*	-14.6	-5.0%	-7.1%
CCc1cccc(C)c1Nc1nc2ccccc2n2cnnc12	?	-6.6%	34.6	2.4%	0.4%
O=C(NCC(c1cccnc1)N1CCN(c2ccccc2F)CC1)c1ccccc1 (centres undefined)	?	?	12.5	-3.5%	3.3%
Cc1c(C(=O)NCc2ccc(Cl)c(Cl)c2)sc(=O)n1Cc1ccccc1F	?	?	-14.7	?	?
COc1ccccc1N1CCN(C(=O)c2cnn(-c3ccc(C)c(C)c3)c2C2CCN(C(=O)OC(C)(C)C)CC2)CC1	20.6µM*	20.6µM*	nt	nt	nt
Cc1cc(NC(=O)CSc2nc3cc(C(=O)NCCCOC(C)C)ccc3c(=O)n2Cc2ccco2)no1	?	18.4µM*	-17.8	-2.7%	-1.5%
CCCCC/C=C\C/C=C\C/C=C\C=C\[C@@H](O)CCCC(=O)O	-12.4%[0.628 µM]	5.4%[0.628 µM]	nt	nt	nt
O=C(c1ccc(COc2ccccc2Br)cc1)N1CCCCC1	16.4µM*	14.6µM*	-58.3*	-17.5%	-26.6%
O=C(NCCN1CCC(n2c(=O)[nH]c3ccccc32)CC1)c1ccc(F)cc1	?	?	?	0.7%	8.0%
CCOC(=O)Nc1sc(C)nc1-c1ccccc1	-4.1%	10.1%	-6.2	3.5%	8.0%
C[C@H]1CN([C@@H](C)CO)S(=O)(=O)c2ccc(C#Cc3ccccn3)cc2O[C@@H]1CN(C)C(=O)C1CC1	16.4µM*	?	-3.5	?	4.2%
CCN(CC(=O)Nc1c(F)cccc1F)C(=O)/C=C/c1ccc2ccccc2n1	4.5%	2.3%	10.2	-0.4%	1.3%
COc1ccc(NC(=O)/C(Cl)=C(/Cl)S(=O)Cc2ccccc2)cn1 (centres undefined)	0.0184µM*	0.0206µM*	-102.5*	5.8µM*	1.46µM*
O=C(COC(=O)c1n[nH]c(=O)c2ccccc12)Nc1ccccc1	-2.3%	-5.8%	-8.2	0.6%	-9.4%
O=C(CN1CCN(CC(=O)Nc2ccccc2Cl)CC1)NCC1(N2CCOCC2)CCCCC1	?	?	-28.8	3.7%	1.5%
O=[N+]([O-])c1ccc2[nH]c3nc4ccccc4nc3c2c1	-24.5%	-6.1%	-24.6	-13.9%	?
COc1c(Br)cc(Br)cc1/C=C1/C(=O)N=C(N)N1C	-17.6%	-1.7%	-53.6*	-13.1%	-14.4%
